Structures are written as SMILES. The campaign covered roughly 16,000 compounds. About 5,700 (36%) were called active. Another 24% or so got no clear call; they are omitted. The list shows a part of the results. A number with no mark means an inactive call. The call rests on the fitted dose curve; in most records, active means well fitted curve in the direction sought with a large enough effect; inconclusive means small, poorly fitted or top-dose-only effect, or effect the other way; inactive means no such curve, though single readings can be large or run the other way. Square brackets hold non-standard residues; d marks the D form. Peptide text beside a SMILES is read from it.

We go through 29 molecules from PubChem BioAssay AID1851 (National Center for Advancing Translational Sciences (NCATS), 2009).
On the % scale 0 is the no-effect control and ±100 the full control effect.

In this assay the target is Cytochrome P450 1A2 (Homo sapiens) (UniProt P05177). Nature of the assay: Cytochrome panel assay with activity outcomes. As to conditions: recombinant CYP, pro-luciferin dealkylation, luminescence, p450-cyp1a2; series mostly up to 57.1 µM.
Chain of Cytochrome P450 1A2 (Homo sapiens) (P05177 whole entry, looked up): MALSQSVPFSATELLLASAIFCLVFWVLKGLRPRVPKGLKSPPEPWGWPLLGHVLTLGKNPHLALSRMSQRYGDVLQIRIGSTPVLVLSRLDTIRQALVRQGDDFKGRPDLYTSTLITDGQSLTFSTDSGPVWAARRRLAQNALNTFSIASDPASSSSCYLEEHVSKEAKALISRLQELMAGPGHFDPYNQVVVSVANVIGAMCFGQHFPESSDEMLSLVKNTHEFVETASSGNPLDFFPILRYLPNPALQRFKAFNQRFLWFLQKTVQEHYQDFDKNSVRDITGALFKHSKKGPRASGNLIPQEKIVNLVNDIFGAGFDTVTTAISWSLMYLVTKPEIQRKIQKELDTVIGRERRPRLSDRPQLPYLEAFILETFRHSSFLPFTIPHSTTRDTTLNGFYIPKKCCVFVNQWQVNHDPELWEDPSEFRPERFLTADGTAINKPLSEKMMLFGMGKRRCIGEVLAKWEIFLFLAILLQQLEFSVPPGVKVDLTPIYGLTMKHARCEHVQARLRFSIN
As for `O=C(O)C1=CCCNC1`, the AC50 entry is “inactive”.

`CSCC[C@H](C=O)NC(=O)[C@H](CC(C)C)NC(=O)[C@H](CC(C)C)NC(C)=O` (Ac-Leu-Leu-[dM]-aldehyde): the AC50 entry was “inactive”.

Consider `CC[C@]1(O)C[C@H]2CN(CCc3c([nH]c4ccccc34)[C@](C(=O)OC)(c3cc4c(cc3OC)N(C=O)[C@H]3[C@@](O)(C(=O)OC)[C@H](OC(C)=O)[C@@]5(CC)C=CCN6CC[C@]43[C@H]65)C2)C1`, for which the AC50 result is “inactive”.

Take `COc1ccc(CC(=S)N2CCOCC2)cc1OC`: the AC50 result was “inactive”. Consider `Cc1noc(C)c1-c1cc(Nc2ccccc2)ncn1`, for which the AC50 is 1.26 µM (active). For `COc1ccc2[nH]cc(CCNc3ccnc(-c4ccc(N(C)C)cc4)n3)c2c1`, the AC50 was 0.631 µM (active). Same read-out and setting: to `C(/C=C\c1ccccc1)=Nc1ccc2c(c1)Cc1ccccc1-2` belongs 0.398 µM (active).

For `Oc1cc2c(cc1O)[C@H](c1ccccc1)CNCC2`, the AC50 entry is “inactive”. The same measure, in the same setting: to `CCOCC(=O)Nc1cc(C(=O)Nc2cccc(C)c2C)ccc1Cl` belongs 5.01 µM (active); to `O=C(c1ccc(Cl)cc1)N1CCN(C(=O)c2ccco2)CC1`, “inactive”; to `C[C@@H]1[C@H]2CC[C@@H]3[C@@H]4CC=C5C[C@@H](N(C)C)CC[C@]5(C)[C@@H]4CC[C@@]32CN1C`, “inactive”. As for `COc1ccc(NC(=O)CCOc2ccccc2)cc1`, the AC50 was 3.55 µM (active). On to `Cc1nnc(-c2cccc(Br)c2)c2cn(-c3ccccc3Cl)nc12`, for which the AC50 is 1.58 µM (active). For the molecule `Nc1c(-c2ccccc2)cnn1-c1cccc([N+](=O)[O-])c1`, the AC50 was 3.55 µM (active). On to `O=C1NCCN1Cc1ccccc1F`, for which the AC50 was 3.55 µM (active). In the case of `COc1ccc(-c2nc3cnc(Nc4cccc(OC)c4)nc3n(CCC#N)c2=O)cc1`, the AC50 is 6.31 µM (active).

In the case of `CCSc1nnc(-c2ccccc2NC(C)=O)c(=O)[nH]1`, the AC50 entry was “inactive”. On to `CC(C)CC(c1nnnn1C(C)C)N1CCN(c2ccccc2)CC1` (centres undefined), for which the AC50 entry was “inactive”. As for `CN(C)CCCN1CCC2(CCC(C(C)(C)C)CC2)CC1`, the activity, negative = inhibition is -1.31% [at 11.4 µM].

With `COc1ccc2cc(C)c3nnc(SCC(=O)Nc4nc(-c5ccccc5)cs4)n3c2c1`, the AC50 result was “inactive”. On the same count and under the same terms, to `O=c1cnc2cnc(Oc3ccccc3)nc2n1CCc1ccccc1` belongs 3.16 µM (active). For the molecule `Nc1ccccc1CCCC(=O)O`, the activity, negative = inhibition is 4.62% [at 11.4 µM].

Take `CC(=O)O[C@H]1C2=CO[C@H](C)[C@H]3[C@H]4C5=C([C@H](O)[C@H]6O[C@@H]6C5=O)[C@H](O[C@H]4C)[C@@]23C(=O)[C@H]2O[C@@H]21`: the activity, negative = inhibition is -0.486% [at 11.4 µM].

As for `C1CCc2nnnn2CC1`, the AC50 entry was “inactive”.

Consider `COc1ccc(-n2c(=O)c(C)nc3cnc(N4CCOCC4)nc32)cc1`, for which the AC50 was 12.6 µM (active). The same measure, in the same setting: to `C=CCSc1nc(Oc2ccccc2)c2sccc2n1` belongs 2.51 µM (active); to `Cc1cc(S(=O)(=O)NCCN(C)C)c(C)s1`, “inactive”.

For the molecule `COc1ccccc1NC(=O)N1CCC(c2nnc(SCC(N)=O)n2C)CC1`, the AC50 entry is “inactive”. On the same count and under the same terms, the result for `Cc1c(Cl)cccc1NC(=O)CN1CCC(C(O)(c2ccccc2)c2ccccc2)CC1` reads “inactive”.

In general, AC50 refers to the concentration giving half of the maximal activity seen.
